# Measured values reported in PubChem BioAssay.
# Activity calls are given as the source filed them. Unless noted, the rule behind the calls is not given here.
# Experiments:
# [1] = compound effects on lung adenocarcinoma cell viability – A549, calcein-AM fluorescence, 48 h, basal, profiling panel (AID 1162); settings: higher = more signal; note: test concentration not given here
# [2] = compound effects on differentiated 3T3-L1 adipocyte viability – cell-based, 3T3-L1 adipocytes, calcein-AM fluorescence, 48 h, basal, profiling panel (AID 1163); settings: 3T3-L1 adipocytes viability, higher = more signal; note: test concentration not given here
# [3] = compound effects on hepatocellular carcinoma cell viability – HepG2, calcein-AM fluorescence, 48 h, basal, profiling panel (AID 1164); settings: higher = more signal; note: test concentration not given here
# [4] = compound effects on multiple myeloma cell viability – MM1S, calcein-AM fluorescence, 48 h, basal, profiling panel (AID 1165); settings: higher = more signal;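 note: viability of MM1S multiple myeloma cells under basal unstimulated conditions; test concentration not given here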
# [5] = calcein-AM signal in unstimulated myeloma cells – cell-based, calcein-AM fluorescence, 48 h, PK04 Diversity Set, profiling panel (AID 1166); settings: RPMI8226 myeloma viability, higher = more signal;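 note: cells grown under basal conditions without added stimulus; test concentration not given here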
# [6] = JC-1 mitochondrial signal, unstimulated HepG2 cells – cell-based, JC-1 fluorescence, 24 h, 100 nL compound, profiling panel (AID 1167); settings: HepG2 mitochondrial potential, higher = more signal; note: test concentration not given here
# [7] = JC-1 mitochondrial signal, unstimulated adipocytes – cell-based, JC-1 fluorescence, 3T3-L1 adipocytes, 24 h, 100 nL compound, profiling panel (AID 1168); settings: JC-1 mitochondrial fluorescence, higher = more signal, called active from +8 up or from −8 down; note: test concentration not given here
# [8] = JC-1 mitochondrial signal, unstimulated myeloma cells – cell-based, JC-1 fluorescence, RPMI8226, 24 h, 100 nL compound, profiling panel (AID 1169); settings: JC-1 mitochondrial potential fluorescence, higher = more signal; note: test concentration not given here
# [9] = JC-1 mitochondrial signal, unstimulated MM1S myeloma – cell-based, JC-1 fluorescence, 24 h, 100 nL compound, profiling panel (AID 1170); settings: MM1S mitochondrial potential, higher = more signal; note: test concentration not given here
# [10] = resazurin metabolic signal in A549 cells – cell-based, resazurin fluorescence, 24 h, PK04 Diversity Set, profiling panel (AID 1171); settings: A549 viability, higher = more signal, called active from +8 up or from −8 down; note: test concentration not given here
# [11] = resazurin metabolic signal in HepG2 cells – cell-based, resazurin fluorescence, 24 h, PK04 Diversity Set, profiling panel (AID 1172); settings: HepG2 viability, higher = more signal; note: test concentration not given here
# [12] = budding yeast growth changes without added modifier – OD600, strain BY4716, 24 h, basal condition, primary screen (AID 1173); settings: S. cerevisiae BY4716 growth, OD600, 24 h; higher = more signal, called active from +8 up or from −8 down
# [13] = viability profiling in MM1S myeloma cells – cell-based, resazurin fluorescence, basal, 24 h, PK04 Diversity Set, profiling panel (AID 1174); settings: higher = more signal, called active from +8 up or from −8 down; note: test concentration not given here
# [14] = target: Dihydroorotate dehydrogenase (quinone), mitochondrial (Plasmodium falciparum (isolate 3D7)) (UniProt Q08210); experiment: inhibition of P. falciparum DHODH – biochemical, C-terminal His tag, absorbance 600 nm, primary screen (AID 1175); settings: PfDHODH enzyme, DCIP absorbance 600 nm; higher = more signal, called active from +8 up or from −8 down;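 note: recombinant parasite enzyme with a five histidine tag at its C terminus; test concentration not given here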
# Chain of Dihydroorotate dehydrogenase (quinone), mitochondrial (Plasmodium falciparum (isolate 3D7)) (Q08210 whole entry, looked up): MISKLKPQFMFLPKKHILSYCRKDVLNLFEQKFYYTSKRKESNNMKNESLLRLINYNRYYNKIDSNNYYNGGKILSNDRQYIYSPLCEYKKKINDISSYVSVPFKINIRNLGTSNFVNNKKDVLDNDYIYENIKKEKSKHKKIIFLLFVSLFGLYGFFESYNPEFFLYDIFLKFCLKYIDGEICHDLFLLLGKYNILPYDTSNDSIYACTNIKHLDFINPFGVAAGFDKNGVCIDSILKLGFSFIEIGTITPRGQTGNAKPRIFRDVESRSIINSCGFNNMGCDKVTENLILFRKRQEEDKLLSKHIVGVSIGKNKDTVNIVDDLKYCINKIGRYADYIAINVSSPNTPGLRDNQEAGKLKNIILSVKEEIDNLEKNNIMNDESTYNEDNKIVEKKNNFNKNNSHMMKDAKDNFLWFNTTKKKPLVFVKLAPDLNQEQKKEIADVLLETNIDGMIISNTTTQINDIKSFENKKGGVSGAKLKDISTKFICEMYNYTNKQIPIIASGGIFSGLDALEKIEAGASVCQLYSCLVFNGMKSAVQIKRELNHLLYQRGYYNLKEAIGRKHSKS
# [15] = inhibition of PAO1 biofilm formation – strain PAO1, LB-PBS medium, absorbance 600 nm, primary screen (AID 1176); note: test concentration not given here; settings: P. aeruginosa PAO1 growth/biofilm, A600, 12 h; higher = more signal
# [16] = growth modulation of vineyard yeast isolate – strain RM11-1a, OD600, basal, 24 h, primary screen (AID 1177);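 note: cultures grown under basal conditions with no added stressor; test concentration not given here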; settings: S. cerevisiae RM11-1a growth, OD600, 24 h; higher = more signal, called active from +8 up or from −8 down
# [17] = growth of efflux-deficient E. coli DRC39 – strain DRC39, OD650, 24 h, E. coli filamentation inducers, primary screen (AID 1178);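 note: growth measured as culture turbidity by optical density at 650 nm; test concentration not given here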; settings: E. coli DRC39 acrAB, higher = more signal, called active from +8 up or from −8 down
# [18] = growth of efflux-deficient E. coli DRC39 – strain DRC39, OD650, 48 h, E. coli filamentation inducers, primary screen (AID 1179);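 note: screen aims at cell division blockers that make cells filament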; settings: E. coli DRC39 delta-acrAB growth, higher = more signal, called active from +8 up or from −8 down
# [19] = viability profiling in RPMI8226 myeloma cells – cell-based, resazurin fluorescence, basal, 24 h, PK04 Diversity Set, profiling panel (AID 1180); settings: higher = more signal;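 note: RPMI8826 multiple myeloma cell line at 5000 cells per well; test concentration not given here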
# [20] = target: E3 ubiquitin-protein ligase XIAP (Homo sapiens) (UniProt P98170); experiment: small molecules binding XIAP protein – biophysical, small-molecule microarray, fluorescence 635 nm, primary screen (AID 1181); settings: higher = more signal;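 note: score merges 667 nm emission and signal to noise over triplicate slides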
# Chain of E3 ubiquitin-protein ligase XIAP (Homo sapiens) (P98170 whole entry, looked up): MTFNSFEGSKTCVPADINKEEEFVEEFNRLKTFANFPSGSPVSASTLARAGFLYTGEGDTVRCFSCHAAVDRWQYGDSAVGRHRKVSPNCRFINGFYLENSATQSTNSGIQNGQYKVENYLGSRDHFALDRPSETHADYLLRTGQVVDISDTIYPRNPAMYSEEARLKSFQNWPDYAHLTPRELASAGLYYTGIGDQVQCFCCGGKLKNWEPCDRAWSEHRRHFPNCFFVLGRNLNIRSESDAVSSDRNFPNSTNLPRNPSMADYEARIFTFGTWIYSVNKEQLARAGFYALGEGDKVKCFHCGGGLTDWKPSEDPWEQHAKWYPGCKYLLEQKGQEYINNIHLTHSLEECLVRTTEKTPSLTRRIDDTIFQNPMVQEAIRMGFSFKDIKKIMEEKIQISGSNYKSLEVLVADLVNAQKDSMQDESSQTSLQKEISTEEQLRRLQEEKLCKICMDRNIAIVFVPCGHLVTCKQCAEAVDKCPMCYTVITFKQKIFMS
SMILES,z-score [1],z-score [2],z-score [3],z-score [4],z-score [5],z-score [6],z-score [7],z-score [8],z-score [9],z-score [10],z-score [11],z-score [12],z-score [13],composite z-score [14],z-score [15],z-score [16],z-score [17],z-score [18],z-score [19],composite z-score [20]
Cc1ccccc1C(O)C1C=CC2C(=O)NC(=O)C2N1Nc1ccccn1 (stereo not given),-0.251,-1.09,-0.823,-0.0706,-0.729,-0.831,-0.654 (inactive),0.551,0.365,-1.02 (inactive),-1.07,1.21 (inactive),-0.777 (inactive),1.57 (inactive),0.543 (inactive),0.487 (inactive),-0.387 (inactive),-0.316 (inactive),-0.489,0.127
O=C1OCCC=C[C@H]2OC34C=CCN(c5ccc6ccccc6c5)C(=O)[C@H]3N(CCCO)C(=O)[C@@H]4C12 (stereo not given in full),0.167,1.41,-0.16,0.441,-0.556,-0.458,0.241 (inactive),-0.0315,-0.89,-0.391 (inactive),-0.0412,-0.129 (inactive),-0.284 (inactive),-0.286 (inactive),-0.385 (inactive),0.393 (inactive),-0.127 (inactive),-0.611 (inactive),-0.496,0.158
NCCCCCCNC(=O)[C@@H]1C[C@@H]2C(=O)N[C@@H](CCCCN)C(=O)N2[C@@H]1c1ccc(O)cc1,-0.551,0.207,-0.99,-1.25,-0.0734,-1.31,0.535 (inactive),-0.0408,-0.276,-0.71 (inactive),0.0187,0.243 (inactive),0.681 (inactive),-29.1 (active),2.5 (inactive),-0.476 (inactive),-0.273 (inactive),-1.11 (inactive),-0.354,-0.28
COc1cc2c(cc1O)C=[N+](Cc1sc3ccccc3c1Cl)CC2,-0.47,0.425,-0.349,-0.278,-0.133,-1.06,-0.501 (inactive),-0.143,-0.598,0.33 (inactive),0.19,-1.04 (inactive),-1.01 (inactive),-1.18 (inactive),0.034 (inactive),-0.319 (inactive),0.81 (inactive),0.128 (inactive),-0.496,0.158
CCCCCCCCCCC(O)C1C=CC2C(=O)N(c3ccccc3)C(=O)C2N1Nc1ccc(C#N)cc1 (stereo not given),-2.09,0.0958,-4.9,-3.73,-4.13,-3.28,-0.15 (inactive),-0.939,-0.469,-0.186 (inactive),-2.08,1.18 (inactive),-0.653 (inactive),0.481 (inactive),0.571 (inactive),1.25 (inactive),-0.275 (inactive),0.598 (inactive),-2.09,1.38
COC(=O)[C@@]1(Cc2ccc(F)cc2)[C@H]2c3cc(C(=O)N4CCCC4)n(CCc4c[nH]c5ccccc45)c3C[C@H]2CN1C(=O)c1ccccc1,-1.41,-0.743,-1.33,-1.57,-3.02,0.28,-0.222 (inactive),-0.915,-1.21,-1.22 (inactive),-1.03,1.74 (inactive),-2.23 (inactive),-0.106 (inactive),0.343 (inactive),0.0323 (inactive),-1.4 (inactive),-0.319 (inactive),-2.94,-0.018
C=CC[C@H](OC(=O)Nc1ccc(SC)cc1)c1ccc(O)c2ccccc12,-2.22,-0.162,-3.05,-2.74,-4.21,-3.26,0.41 (inactive),-1.02,-2.09,-1.24 (inactive),-1.26,-16.6 (active),-6.71 (inactive),-6.87 (inactive),1.44 (inactive),-20.3 (active),-0.146 (inactive),-0.772 (inactive),-5.02,0.104
COC(=O)C1=CC(CCCO)=CC(c2cccs2)N(C)C=C1C(=O)OC (stereo not given),-0.253,0.483,-0.818,0.347,0.959,-0.386,-0.195 (inactive),-0.294,0.549,-0.28 (inactive),-0.86,0.856 (inactive),-0.482 (inactive),0.75 (inactive),0.462 (inactive),1.13 (inactive),-0.187 (inactive),-0.532 (inactive),0.0222,0.212
COc1cc(NN2C(C(O)c3cc(OC)c(OC)c(OC)c3)C=CC3C(=O)N(C)C(=O)C32)cc(OC)c1OC (stereo not given),-0.991,-0.919,-0.122,-0.147,-0.176,-1.09,-1.04 (inactive),0.729,-0.417,-0.4 (inactive),-0.177,0.712 (inactive),-0.464 (inactive),-1.27 (inactive),0.366 (inactive),0.276 (inactive),-0.0468 (inactive),0.179 (inactive),-0.97,-0.144
CC[C@@H]1C=C(C(=O)O)[C@H](c2ccccc2)N1S(=O)(=O)c1ccc(C)cc1,-0.71,-1.48,-1.22,-0.0502,-0.674,-0.93,-0.703 (inactive),0.77,-0.76,-0.687 (inactive),-0.791,0.34 (inactive),-1.17 (inactive),-0.95 (inactive),0.16 (inactive),-1.02 (inactive),-0.666 (inactive),-0.135 (inactive),-1.54,-0.0663
CN(C)C(=O)[C@]1(CCC(=O)OC(C)(C)C)N=C(c2ccc(OCCCO)cc2)O[C@@H]1c1ccccc1CN=[N+]=[N-],-0.307,0.911,0.697,0.545,0.259,1.74,-0.682 (inactive),0.124,-0.412,0.669 (inactive),1.52,-0.756 (inactive),0.136 (inactive),-0.369 (inactive),-0.36 (inactive),-0.0274 (inactive),0.0547 (inactive),-0.0727 (inactive),0.471,-0.0501
CCCCN1CC=CC23O[C@@H]4/C=C\CCCOC(=O)C4[C@H]2C(=O)N(CCO)[C@@H]3C1=O (stereo not given in full),-0.129,1.63,-0.0509,1.04,-0.711,-0.415,0.0794 (inactive),0.378,1.39,-0.688 (inactive),-1.03,0.291 (inactive),0.294 (inactive),0.538 (inactive),-0.221 (inactive),0.507 (inactive),-0.088 (inactive),-0.389 (inactive),0.0725,0.0537
COc1ccc([Si](C)(C)[C@@H]2[C@@H](CCO)O[C@]3(C(=O)N(Cc4ccccc4)c4ccc(N5C(=O)c6cccc7cccc5c67)cc43)[C@H]2C)cc1,-0.768,-0.384,-0.916,-0.61,-2.73,-0.555,0.943 (inactive),-0.751,-1.3,-0.149 (inactive),-0.0019,0.282 (inactive),0.274 (inactive),-0.488 (inactive),2.24 (inactive),4.59 (inactive),2.16 (inactive),1.45 (inactive),-0.298,-0.152
CC(C)C(CO)N1C(=O)[C@@H]2C3C(=O)OCCC/C=C\[C@H]3OC23C=CCN(c2ccc4ccccc4c2)C(=O)[C@@H]13 (stereo not given in full),-0.0401,-0.0738,-0.131,0.292,0.457,-0.0404,-0.0718 (inactive),0.0134,-0.332,-0.525 (inactive),-0.507,0.267 (inactive),-0.235 (inactive),-0.42 (inactive),-0.292 (inactive),-0.259 (inactive),-0.275 (inactive),-0.24 (inactive),-0.344,0.683
COCCOC(=O)N1C(=O)[C@@]2(c3cc(C#CC4=CCCCC4)ccc31)[C@H](C(=O)Nc1nc3ccccc3s1)[C@H]1C(=O)O[C@H](c3ccccc3)[C@H](c3ccccc3)N1[C@@H]2c1ccc(O)cc1,0.427,0.217,0.0981,-1.79,-1.62,-3.16,-0.762 (inactive),-0.404,-0.54,-0.353 (inactive),-0.263,-0.344 (inactive),-0.679 (inactive),0.347 (inactive),0.766 (inactive),-0.145 (inactive),-0.469 (inactive),-0.765 (inactive),-0.527,-0.138
CC(C)(C)OC(=O)COc1cccc(C(=O)CCN2CCOCC2)c1,1.06,0.477,-0.0751,-3.27,-4.4,-1.01,-0.0351 (inactive),-0.885,-2.04,1.5 (inactive),0.454,-10.3 (active),-0.971 (inactive),-3.31 (inactive),-1.03 (inactive),-0.616 (inactive),0.215 (inactive),0.0359 (inactive),-3.51,-0.203
C=CCOC(=O)[C@@]1(Cc2ccccc2)C[C@H]2CO[C@H](c3ccc(OC)cc3)N2C1=O,0.158,0.223,-0.311,-0.657,-1.5,-0.574,0.437 (inactive),-0.272,-0.47,0.864 (inactive),-0.352,-2.69 (inactive),0.437 (inactive),-0.972 (inactive),0.125 (inactive),-1.1 (inactive),-0.0115 (inactive),-0.187 (inactive),0.0399,-0.184
COCCOC(=O)N1C(=O)[C@@]2(c3cc(C#CCCO)ccc31)[C@H](C(=O)Nc1nc3ccccc3s1)[C@H]1C(=O)O[C@H](c3ccccc3)[C@H](c3ccccc3)N1[C@@H]2c1ccc(O)cc1,-0.378,0.274,0.123,0.0566,-2.06,0.248,0.15 (inactive),-0.314,-0.471,0.771 (inactive),-0.0461,1.26 (inactive),-0.159 (inactive),1.35 (inactive),0.325 (inactive),1.52 (inactive),-0.356 (inactive),-1.07 (inactive),-0.358,-0.105
